Drawing on PubChem BioAssay AID1210 (NMMLSC, 2008), this text covers inhibition for 42 molecules.

One may read the inhibition as the change of the read-out against control, counted positive when it falls.

In the experiment the target is Estrogen receptor beta (Homo sapiens) (UniProt Q92731). As to the kind of experiment: ERbeta ligand binders by competition, primary screen, cell-based, Cos7 ERbeta-GFP, flow cytometry (AID 1210).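 Further: 0% = DMSO vehicle wells and 100% = complete loss of labeled estradiol signal.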 The note with it: fluorescent estrogen binding, stronger effect = higher value.
Chain of Estrogen receptor beta (Homo sapiens) (Q92731 whole entry, looked up): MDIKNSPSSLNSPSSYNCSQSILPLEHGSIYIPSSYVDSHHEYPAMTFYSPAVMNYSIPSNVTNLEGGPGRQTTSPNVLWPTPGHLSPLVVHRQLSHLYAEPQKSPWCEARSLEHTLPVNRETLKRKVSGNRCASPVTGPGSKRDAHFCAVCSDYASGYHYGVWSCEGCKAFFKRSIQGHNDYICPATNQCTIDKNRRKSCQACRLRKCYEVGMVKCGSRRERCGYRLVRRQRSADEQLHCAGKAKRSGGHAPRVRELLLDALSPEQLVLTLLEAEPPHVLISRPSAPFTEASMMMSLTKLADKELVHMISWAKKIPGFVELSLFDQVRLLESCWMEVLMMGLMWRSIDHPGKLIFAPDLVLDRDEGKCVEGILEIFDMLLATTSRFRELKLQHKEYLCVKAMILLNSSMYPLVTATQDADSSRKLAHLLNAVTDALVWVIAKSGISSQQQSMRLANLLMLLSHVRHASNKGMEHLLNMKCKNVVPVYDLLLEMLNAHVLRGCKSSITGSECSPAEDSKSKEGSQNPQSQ
Setting [1] is: ligand binding inhibition, at 0.1 µM.

Calls of active or inactive are those of the source.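 How the source made its calls: active means blocks over 70% of labeled estradiol binding at 10 µM, or over a set limit at 100 nM; inactive means the rest.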

With `COc1ccccc1N1CCN(C(=O)c2cc3c(s2)CCC3)CC1`, the inhibition (at 10 µM) was 22% (inactive) and the inhibition under setting [1] stood at 4%.
On to `COc1cc(C=C(c2nc3ccccc3s2)c2nc3ccccc3s2)ccc1O`, for which the inhibition (at 10 µM) was 31% (inactive) and the inhibition under setting [1] is 57%.
On the same counts, the results for `CCn1c(SCC(=O)c2ccc(O)c(O)c2)nnc1-c1ccccc1OC` are 58% (inactive) and 3%.
In the same order, the values of `Cc1ccc(N=Cc2ccc(O)cc2O)cc1F` are 34% (inactive) and 15%.
On the same counts, the results for `Nc1ccc(N2CCN(C(=O)c3ccco3)CC2)cc1` are 49% (inactive) and 25%.
Consider `Cc1ccc(S(=O)(=O)Cc2ccc(C(=O)N3CCc4ccccc4C3)o2)cc1`, for which the inhibition runs as follows: (at 10 µM) 43% (inactive); under setting [1], 10%.
In the same order, the values of `CCOc1cc(N2CCOCC2)c(OCC)cc1NC(=O)c1cc(-c2ccco2)nc2ccccc12` are 47% (inactive) and 48%.
In the same order, the values of `Cc1cc(C(=O)O)ccc1-n1c(C)ccc1C` are 69% (inactive) and 49%.
On the same counts, the results for `O=C(CSc1nnc(Nc2ccccc2F)s1)NCc1ccco1` are 4% (inactive) and 48%.
`Oc1cccc(-c2nc3ccc4ccccc4c3c3c2CCC3)c1`: the inhibition is, setting by setting: (at 10 µM) 39% (inactive); under setting [1], 21%.
On the same counts, the results for `CSc1ccccc1NC(=O)c1noc2c1CCC2` are 26% (inactive) and 12%.
In the case of `C[C@@H]1O[C@@H](Oc2c(-c3cc(O)c(O)c(O)c3)oc3cc(O)cc(O)c3c2=O)[C@H](O)[C@H](O)[C@H]1O`, the inhibition is, setting by setting: (at 10 µM) 31% (inactive); under setting [1], 30%.
Turning to `COc1cc2c(cc1O)C(Cc1ccc(O)cc1)NCC2` (centres undefined), the inhibition is 72% (active) (at 10 µM) and 11% under setting [1].
On to `CCCc1nc2sc3ccccc3c(=O)c2c(=O)n1Cc1ccco1`, for which the inhibition by setting is: (at 10 µM) 21% (inactive); under setting [1], 5%.
In the same order, the values of `Cc1ccc(-c2csc(NC(=O)c3ccno3)n2)cc1` are 40% (inactive) and 28%.
Consider `O=C(COC(=O)c1ccccc1Oc1ccccc1)NCc1ccco1`, for which the inhibition reads like this: (at 10 µM) 16% (inactive); under setting [1], 65%.
On the same counts, the results for `CN1C(=O)CSc2ccc(NC(=O)N3CCC(N4CCCCC4)CC3)cc21` are 30% (inactive) and 19%.
In the same order, the values of `O=C(O)C1Nc2c(O)cccc2C2C=CCC12` (centres undefined) are 0% (inactive) and 4%.
On the same counts, the results for `COc1ccc(-c2nnc(SCC(=O)/C(C#N)=C(\C)N)o2)cc1` are 36% (inactive) and 13%.
As to `COc1cc(C2CC(=O)c3c(ccc4ccccc34)N2)ccc1O` (centres undefined), the inhibition is, setting by setting: (at 10 µM) 47% (inactive); under setting [1], 14%.
On the same counts, the results for `NC(=S)n1[nH]c(-c2ccc([N+](=O)[O-])cc2)c(N=Nc2ccc(O)cc2)c1=O` are 35% (inactive) and 15%.
Regarding `O=c1cc(-c2ccc(O)c(O)c2)oc2c(C3O[C@H](CO)[C@@H](O)[C@H](O)[C@H]3O)c(O)cc(O)c12` (some centres undefined), the inhibition is 40% (inactive) (at 10 µM) and 17% under setting [1].
In the same order, the values of `COc1ccc2c(c1)c(=O)oc1cc(OCC(=O)N3CCC(C)CC3)ccc12` are 52% (inactive) and 35%.
Turning to `CCOC(=O)Cn1cnc2sc3c(c2c1=O)CCC3`, the inhibition runs as follows: (at 10 µM) 37% (inactive); under setting [1], 28%.
In the case of `N#CC1=C(N)OC2=C(CCC/C2=C/c2ccoc2)C1c1ccoc1` (centres undefined), the inhibition runs as follows: (at 10 µM) 20% (inactive); under setting [1], 34%.
For `Oc1c(C=Nc2cccc3cccnc23)sc2ccccc12`, the inhibition reads like this: (at 10 µM) 31% (inactive); under setting [1], 30%.
Regarding `CCCCn1c(NC(=O)CC)c(C#N)c2nc3ccccc3nc21`, the inhibition is 47% (inactive) (at 10 µM) and 17% under setting [1].
On the same counts, the results for `O=C(Cn1nnc(-c2ccc3c(c2)OCO3)n1)NCc1ccco1` are 46% (inactive) and 24%.
In the same order, the values of `O=C(OCC(=O)N1CCN(C(=O)c2ccco2)CC1)c1cc(-c2ccco2)nc2ccccc12` are 25% (inactive) and 33%.
In the same order, the values of `O=C(O)c1ccc2c(c1)[C@@H]1C=CC[C@@H]1[C@H](c1ccccn1)N2` are 0% (inactive) and 25%.
Take `O=C(Nc1ccc(O)cc1C(=O)O)c1ccc2c(c1)C(=O)N(Cc1ccco1)C2=O`: the inhibition runs as follows: (at 10 µM) 52% (active); under setting [1], 72%.
On the same counts, the results for `O=C1Nc2ccccc2SC(c2ccccc2)C1O` (centres undefined) are 56% (inactive) and 26%.
`Cc1ccc(C(=O)Nc2nc(-c3cccnc3)cs2)o1`: the inhibition reads like this: (at 10 µM) 15% (inactive); under setting [1], 43%.
On the same counts, the results for `Cc1nn(-c2ccccc2)c2sc(C(=O)c3c(N)n(C)c(=O)n(C)c3=O)cc12` are 22% (inactive) and 32%.
In the same order, the values of `COc1cc2cc(C(c3nnnn3C3CCCC3)N3CCc4ccccc43)c(=O)[nH]c2cc1OC` (centres undefined) are 37% (inactive) and 25%.
On the same counts, the results for `Nc1ncnc2c1ncn2C1CCC(CO)C(O)C1` (centres undefined) are 48% (active) and 69%.
Take `Cc1nc2ccccc2c(=O)n1/N=C/c1c(O)ccc2oc3c(c12)CCCC3`: the inhibition was 47% (inactive) (at 10 µM) and 34% under setting [1].
In the same order, the values of `Cc1cc(=O)[nH]c(SCC(=O)NCc2ccco2)n1` are 59% (inactive) and 3%.
`O=C(CSc1nnc(-c2ccc(OC(F)F)cc2)o1)NC(=O)NCc1ccco1`: the inhibition was 39% (inactive) (at 10 µM) and 44% under setting [1].
In the same order, the values of `Cc1cc(-c2nn3c(-c4ccccc4)nnc3s2)c2ccccc2n1` are 71% (active) and 45%.
As to `NNc1nc2sc3c(c2c(=O)[nH]1)CCc1ccccc1-3`, the inhibition runs as follows: (at 10 µM) 23% (inactive); under setting [1], 37%.
On the same counts, the results for `Nc1nc(N)c2sc3nc4c(cc3c2n1)CCC4` are 29% (inactive) and 7%.
